Experimental data reported in PubChem BioAssay (EPA / NIEHS).
“And” between values parts separate entries of the source, which are not always exact repeats. Equal values may be shown once. Inconclusive results are not listed. Where a structure was tested more than once in an assay, its records may differ in their call. The source made the active and inactive calls. How the source made its calls: active means hit-call score of the fitted dose curve at least 0.9, where 1 is the maximum; inconclusive means response in the unintended direction; inactive means score below 0.9.

What follows are compounds tested against Cellular tumor antigen p53 (Homo sapiens) (UniProt P04637) (assay: TOX21_p53_BLA_p4_ratio: Tox21 HCT-116 p53 Agonism Beta-lactamase Assay, Ratio, Phase 4 (AID 2283601)).
Cellular tumor antigen p53 (Homo sapiens), sequence (P04637 whole entry, looked up): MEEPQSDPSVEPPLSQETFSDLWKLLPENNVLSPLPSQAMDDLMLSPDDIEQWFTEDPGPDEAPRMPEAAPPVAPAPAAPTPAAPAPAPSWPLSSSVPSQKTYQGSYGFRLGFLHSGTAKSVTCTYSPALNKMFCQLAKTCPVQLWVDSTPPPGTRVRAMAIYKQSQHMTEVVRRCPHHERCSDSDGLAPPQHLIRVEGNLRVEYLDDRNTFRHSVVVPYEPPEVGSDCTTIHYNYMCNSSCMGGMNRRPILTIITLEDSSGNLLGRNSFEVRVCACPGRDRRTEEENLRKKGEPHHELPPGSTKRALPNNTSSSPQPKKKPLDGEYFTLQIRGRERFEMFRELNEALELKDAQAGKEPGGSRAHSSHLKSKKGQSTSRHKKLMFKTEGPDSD
Method in brief: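 Signal is the blue/green (460nm/530nm) ratio of cleaved versus uncleaved CCF4-AM substrate, read after 2 h substrate loading. Cells were HCT116 carrying the p53-responsive beta-lactamase reporter, dosed 16 h at 37C, 5% CO2; CellTiter-Glo measured in parallel.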

Structure (SMILES) | AC50 | outcome
Cc1cc(-c2ccc(N)c(C)c2)ccc1N | 70.7 µM (active) | inactive
CCOC(=O)C(O)(c1ccc(Cl)cc1)c1ccc(Cl)cc1 | 68.6 µM (active) and 60.8 µM (active) | 
OCC(O)CO |  | inactive
ClC(Cl)=C(c1ccc(Cl)cc1)c1ccc(Cl)cc1 |  | inactive
NS(=O)(=O)C(F)(F)C(F)(F)C(F)(F)C(F)(F)C(F)(F)C(F)(F)C(F)(F)C(F)(F)F |  | inactive
CC(c1ccc(O)cc1)(c1ccc(O)cc1)c1ccc(O)cc1 | 80.8 µM (active) | 
CN(C)CCO |  | inactive
c1cc2ccc3cccc4ccc(c1)c2c34 |  | inactive
CCC(C)(c1ccc(O)cc1)c1ccc(O)cc1 | 84.6 µM (active) and 82.3 µM (active) | 
ClC1=C(Cl)[C@]2(Cl)[C@@H]3[C@@H](Cl)[C@H]4O[C@H]4[C@@H]3C1(Cl)C2(Cl)Cl | 72.3 µM (active) | 
Oc1ccc(C(c2ccc(O)cc2)(C(F)(F)F)C(F)(F)F)cc1 | 57.3 µM (active) and 69.7 µM (active) | 
C=CC(=O)NCNC(=O)C=C |  | inactive
Cc1ccc(O)c(C)c1 |  | inactive
CC(C)(O)C(=O)Nc1ccc([N+](=O)[O-])c(C(F)(F)F)c1 |  | inactive
C[C@]12CCC(=O)C=C1CC[C@@H]1[C@@H]2CC[C@]2(C)C(=O)CC[C@@H]12 |  | inactive
CC(C)C(=O)OCC(C)(C)C(OC(=O)C(C)C)C(C)C (stereo not given) |  | inactive
O=NN(c1ccccc1)c1ccccc1 |  | inactive
O=C(N[C@H]1CN2CCC1CC2)c1cc2ccoc2cn1 |  | inactive
CO/C=C(/C(=O)OC)c1ccccc1COc1cccc(C(F)(F)F)n1 | 5.53 µM (active) | 
